We go through 26 molecules from PubChem BioAssay AID743482 (Broad Institute, 2014).

Unmarked numbers belong to inactive results.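 Rule for the calls: active = falling viability signal whose fitted half-maximal concentration is at most twice the highest tested dose; inconclusive = flat fit with a moderate drop, or a poor curve fit; inactive = the rest.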

The nature of the test: HepG2 viability loss by ATP level – cell-based, CellTiter-Glo luminescence, dry powder, cytotoxicity control, dose response (AID 743482). The note with it: 72 h; series mostly up to 26 µM; activity change, negative = cytotoxicity: at the top concentration. Background: Cellular ATP, detected with luciferase, serves as a proxy for viable cell number.
With `C[C@H]1CCCCO[C@@H](CN(C)C(=O)Nc2ccc3c(c2)OCO3)[C@@H](C)CN([C@@H](C)CO)C(=O)c2cc(NC(=O)NC3CCCCC3)ccc2O1`, the “activity change, negative = cytotoxicity” value is 6.93%.
As for `C[C@@H]1CCCCO[C@@H](CN(C)C(=O)Nc2cccc3ccccc23)[C@H](C)CN([C@@H](C)CO)C(=O)c2cc(NC(=O)C3CCCCC3)ccc2O1`, the figure is -6.6%.
Under `COc1ccc(S(=O)(=O)N(C)C[C@@H]2OCCCC[C@H](C)Oc3ccc(NS(=O)(=O)c4ccc(Cl)cc4)cc3C(=O)N([C@@H](C)CO)C[C@@H]2C)cc1` stands -12%.
As for `C[C@H](CO)N1C[C@H](C)[C@H](CN(C)C(=O)Nc2ccc(F)cc2)OCCCC[C@H](C)Oc2ccc(NC(=O)C3CC3)cc2C1=O`, the figure is 15.6%.
For `COc1ccc(NC(=O)N(C)C[C@@H]2OCCCC[C@H](C)Oc3ccc(NC(=O)C4CCCCC4)cc3C(=O)N([C@H](C)CO)C[C@@H]2C)cc1`, the “activity change, negative = cytotoxicity” value is 1.76%.
Under `C[C@H](CO)N1C[C@H](C)[C@H](CN(C)C(=O)Nc2ccccc2)OCCCC[C@H](C)Oc2ccc(NC(=O)CCC(F)(F)F)cc2C1=O` stands 15.7%; under `C[C@H](CO)N1C[C@H](C)[C@H](CN(C)C(=O)Nc2cccc3ccccc23)OCCCC[C@H](C)Oc2ccc(NC(=O)C3CCCCC3)cc2C1=O`, 27%; under `C[C@@H]1CN([C@@H](C)CO)C(=O)c2cc(NC(=O)C3CCCCC3)ccc2O[C@@H](C)CCCCO[C@@H]1CN(C)C(=O)Nc1cccc2ccccc12`, -1.51%.
Under `CC(C)(C)c1ccc(-c2nc(-c3ccncc3)no2)cc1` stands -8.66%; under `C[C@H](CO)N1C[C@H](C)[C@H](CN(C)C(=O)Nc2cccc3ccccc23)OCCCC[C@H](C)Oc2ccc(NC(=O)CCC(F)(F)F)cc2C1=O`, 20.8%; under `C[C@@H]1CCCCO[C@H](CN(C)C(=O)Nc2cccc3ccccc23)[C@H](C)CN([C@@H](C)CO)C(=O)c2cc(NC(=O)C3CCCCC3)ccc2O1`, 10.5%.
For the molecule `C[C@H]1CCCCO[C@@H](CN(C)S(=O)(=O)c2ccc(Cl)cc2)[C@@H](C)CN([C@@H](C)CO)C(=O)c2cc(NC(=O)NC3CCCCC3)ccc2O1`, the “activity change, negative = cytotoxicity” value is -6.85%.
Take `C[C@H](CO)N1C[C@H](C)[C@H](CN(C)C(=O)Nc2ccc(F)cc2)OCCCC[C@H](C)Oc2ccc(NC(=O)C3CCOCC3)cc2C1=O`: the “activity change, negative = cytotoxicity” value is 13%.
As for `C[C@H](CO)N1C[C@H](C)[C@H](CN(C)C(=O)Nc2cccc(F)c2)OCCCC[C@H](C)Oc2ccc(NC(=O)C3CCCCC3)cc2C1=O`, the figure is 6.51%.
As for `C[C@@H]1CCCCO[C@H](CN(C)C(=O)Nc2cccc3ccccc23)[C@@H](C)CN([C@@H](C)CO)C(=O)c2cc(NC(=O)C3CCCCC3)ccc2O1`, the figure is 54.1%; as for `COc1ccc(S(=O)(=O)N(C)C[C@@H]2OCCCC[C@H](C)Oc3ccc(NS(=O)(=O)c4ccc(F)cc4)cc3C(=O)N([C@@H](C)CO)C[C@@H]2C)cc1`, 3.65%.
Under `C[C@H](CO)N1C[C@H](C)[C@H](CN(C)C(=O)Nc2ccc(F)cc2)OCCCC[C@H](C)Oc2ccc(NC(=O)C3CCCCC3)cc2C1=O` stands 51.3%.
As for `C[C@@H]1CCCCO[C@H](CN(C)C(=O)Nc2cccc3ccccc23)[C@H](C)CN([C@H](C)CO)C(=O)c2cc(NC(=O)C3CCCCC3)ccc2O1`, the “activity change, negative = cytotoxicity” value is 26.6%.
Under `C[C@H](CO)N1C[C@H](C)[C@H](CN(C)C(=O)Nc2ccccc2)OCCCC[C@H](C)Oc2ccc(NC(=O)NC3CCCCC3)cc2C1=O` stands 18.5%; under `C[C@H](CO)N1C[C@H](C)[C@H](CN(C)C(=O)Nc2ccc(C(F)(F)F)cc2)OCCCC[C@H](C)Oc2ccc(NC(=O)CCC(F)(F)F)cc2C1=O`, 27.6%; under `C[C@H](CO)N1C[C@H](C)[C@H](CN(C)C(=O)Nc2ccccc2F)OCCCC[C@H](C)Oc2ccc(NC(=O)C3CCCCC3)cc2C1=O`, 5.81%.
Take `C[C@H]1CCCCO[C@@H](CN(C)C(=O)Nc2ccccc2)[C@@H](C)CN([C@@H](C)CO)C(=O)c2cc(NC(=O)NC3CCCCC3)ccc2O1`: the “activity change, negative = cytotoxicity” value was 47.5%.
As for `C[C@H]1CCCCO[C@@H](CN(C)C(=O)Nc2ccc(F)cc2)[C@@H](C)CN([C@@H](C)CO)C(=O)c2cc(NC(=O)C3CCCCC3)ccc2O1`, the figure is 50.6%; as for `Cc1ccc(NC(=O)N(C)C[C@@H]2OCCCC[C@H](C)Oc3ccc(NC(=O)C4CCCCC4)cc3C(=O)N([C@H](C)CO)C[C@@H]2C)cc1`, 8.53%.
Under `C[C@@H]1CCCCO[C@@H](CN(C)C(=O)Nc2cccc3ccccc23)[C@H](C)CN([C@H](C)CO)C(=O)c2cc(NC(=O)C3CCCCC3)ccc2O1` stands 2.79%.
Turning to `C[C@H](CO)N1C[C@H](C)[C@H](CN(C)C(=O)Nc2ccc3c(c2)OCO3)OCCCC[C@H](C)Oc2ccc(NC(=O)C3CCCCC3)cc2C1=O`, the “activity change, negative = cytotoxicity” value is 26.9%.
